Screening data as filed in PubChem BioAssay.
G9a inh – blocks human histone lysine methyltransferase G9a; G9a H3K9 monomethylation, AlphaScreen, 2 h; Potency, µM (doses to about 102 µM), most hits filed as inhibitors; 350,000 tested, 8.8% active; AID 504332; Q96KQ7; note: nearly all actives have a fitted effect of over 75% in size
Target sequence (Q96KQ7 913-1193 limits assumed): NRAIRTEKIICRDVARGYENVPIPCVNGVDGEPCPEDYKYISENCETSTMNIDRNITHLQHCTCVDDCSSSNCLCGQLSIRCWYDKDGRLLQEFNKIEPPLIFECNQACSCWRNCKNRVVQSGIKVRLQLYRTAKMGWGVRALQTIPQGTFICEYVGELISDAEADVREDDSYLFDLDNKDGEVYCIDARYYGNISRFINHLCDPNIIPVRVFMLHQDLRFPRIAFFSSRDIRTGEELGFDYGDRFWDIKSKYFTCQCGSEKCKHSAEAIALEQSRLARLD
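Enzyme 20 nM + cpd, 15 min RT; add b-H3K9 pep 500 nM / SAM 20 uM; 2 h RT; anti-H3K9me1 Ab 0.5 ug/mL + SA donor / anti-rabbit acceptor beads 20 ug/mL each, 10 min; AlphaScreen read.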
HP1b chromo inh – HP1-beta chromodomain-methylated histone interaction inhibition | P83916 | AlphaScreen HP1-beta / biotin-H3K9me3 peptide binding | Potency, µM (doses to about 114 µM), most hits filed as inhibitors | 390,000 tested, 0.56% active; note: nearly all actives have a fitted effect of over 70% in size
Target sequence (P83916 whole entry, looked up): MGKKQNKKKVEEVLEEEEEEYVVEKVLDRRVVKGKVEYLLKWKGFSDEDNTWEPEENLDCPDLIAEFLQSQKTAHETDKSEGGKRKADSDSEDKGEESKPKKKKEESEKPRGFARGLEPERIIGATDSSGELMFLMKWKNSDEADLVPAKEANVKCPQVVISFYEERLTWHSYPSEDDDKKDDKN
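HP1-beta protein (50 nM final) preincubated 30 min at room temperature with biotinylated H3(1-18)K9me3 peptide (50 nM) in PBS pH 7.4, 0.01% Tween-20, then compound added for 30 min. AlphaScreen streptavidin donor/nickel chelate acceptor beads (10 ug/mL final), 30 min dark, luminescence read.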
BAZ2B block – inhibitors of human BAZ2B bromodomain | Q9UIF8 | AlphaScreen BAZ2B-H3K14Ac peptide displacement | Potency, µM (highest dose often 114 µM), most hits filed as inhibitors | 360,000 tested, 4.4% active | AID 504333; note: nearly all actives have a fitted effect of over 60% in size
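AlphaScreen luminescence quantifies BAZ2B engagement of H3K14Ac peptide; the protein and biotinylated peptide are both at 50 nM final, buffer PBS pH 7.4 with 0.01% Tween-20, all steps at room temperature.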
L3MBTL1 block – L3MBTL1 (human) inhibition | Q9Y468 | AlphaScreen L3MBTL1–H3K9me1 peptide binding | Potency, µM (doses to about 57.1 µM), actives largely listed as inhibitors | 230,000 tested, 0.66% active | AID 485360; note: nearly all actives have a fitted effect of over 60% in size
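L3MBTL1 50 nM + b-AHA-H3(1-15)K9me1 75 nM, 30 min RT; compound added, 30 min RT; streptavidin donor/Ni-chelate acceptor beads 10 ug/mL each final, 30 min RT dark; AlphaScreen read.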
JMJD2A Tudor – blocks the human JMJD2A Tudor domain; AID 504339; AlphaScreen JMJD2A-Tudor / H3K4me3 peptide binding; Potency, µM (titrated, usually from 114 µM), actives largely listed as inhibitors; 390,000 tested, 4.4% active; O75164; note: nearly all actives have a fitted effect of over 50% in size
Sfp PPTase inh – blocks B. subtilis Sfp PPTase activity. 310,000 tested, 3.5% active. Potency, µM, usual class: inhibitors. Biochemical Sfp PPTase activity, qHTS. Q9F4F7;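 note: the enzyme is Sfp with the accession as filed and its product quenches rhodamine fluorescence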
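Compounds were incubated with enzyme (final 15 nM) for 15 min at room temperature before substrate addition started the reaction. Fluorescence at 525 nm excitation, 598 nm emission was recorded immediately and after 30 minutes.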
Hits are given with their value; – = inactive; ? = inconclusive; · = no result shown; [ ] = remark or other dose. An excerpt weighted towards active compounds, which were near 12% of everything screened. Calls come from the whole dose curve; as a rule, active = well fitted curve in the direction sought with a large enough effect; inconclusive = small, poorly fitted or top-dose-only effect, or another doubt; inactive = no such curve, though single readings can be large; an effect the other way counts as inactive or inconclusive.

SMILES	G9a inh	HP1b chromo inh	BAZ2B block	L3MBTL1 block	JMJD2A Tudor	Sfp PPTase inh
Cc1oc2c(c1C(=O)NCc1ccccc1F)C1=NCCN1C=N2	–	–	–	·	–	·
O=C(Nc1cc(Cl)ccc1Cl)c1cc(S(=O)(=O)N2CCCc3ccccc32)ccc1F	–	–	–	·	–	·
COc1cc(CN2CCN(Cc3ccc(C)cc3)C(CCO)C2)cc(OC)c1O (centres undefined)	45µM	–	–	–	–	–
Cc1cc(NC(=O)Nc2ccc3c(ccn3C)c2)sn1	–	–	·	·	?	79.4µM
CN(C)CC/C=C1/c2cc(F)ccc2Sc2ccc(Cl)cc21	·	–	·	·	?	·
Cc1ccc2oc3c(c(=O)c2c1)C(c1cccc(O)c1)N(CCCN1CCOCC1)C3=O (centres undefined)	–	–	–	·	–	·
OC(COc1ccc2c(c1)OCO2)CN1CCN(c2ccc(F)cc2)CC1 (centres undefined)	50µM	–	?	–	–	–
COCCNC(=O)COC(=O)CSCc1nc2ccccc2s1	79µM	–	–	–	–	–
C#CCOCCOCCOCCNc1nc(N2CCN(C(=O)[C@H]([C@@H](C)CC)n3cc(CCC(=O)O)nn3)CC2)nc(N2CCN(C(=O)[C@H](Cc3ccc(O)cc3)n3cc(CCO)nn3)CC2)n1	·	–	·	·	?	·
CC(C(=O)Nc1ccccc1)C(=O)Nc1ccccc1	–[0.501 µM]	–	–	–[2.29 µM]	–	–
COc1ccc(C2NC(=O)c3c(sc4c3CCN(C)C4)N2)cc1O (centres undefined)	?	–	–	·	–	·
COc1ccc(CN(CCCN2CCOCC2)C(=O)Nc2ccccc2)cc1OC	–	–	–	–	–	–
C=CCOC(=O)C1=C(C)NC(SCC(=O)NC(=O)OCC)=C(C#N)C1c1cccnc1 (centres undefined)	50µM	–	–	–	–	?
Cc1nn(-c2ccccc2)c(N2CCCC2)c1/C=N/NC(=O)c1ccccc1O	–	–	–	–	–	–
Cc1nc(-c2ccc(Cl)cc2)sc1C1(C)CC(c2cccnc2)=NO1 (centres undefined)	–	–	–	·	–	56µM
O=C(NCc1ccccc1)c1ccc(C2SCC(=O)N2Cc2ccccc2)cc1 (centres undefined)	–	–	–	?	–	–
CCN(c1ccccc1C)S(=O)(=O)c1nnc(NC(=O)c2ccccc2C)s1	2.5µM	–	?	·	?	·
COC(=O)c1ccc2[nH]c3c(c2c1)CC(C)CC3 (centres undefined)	·	–	25µM	·	?	–
COC(=O)c1ccc(C2c3c(oc4ccccc4c3=O)C(=O)N2c2nc(C)c(C(=O)OC)s2)cc1 (centres undefined)	?	–	–	·	–	·
Cc1ccc2c(c1C)OC(=O)CC2(C)C	–	–	–	–	–	–
CC1(CCl)N([O-])C2=C(CCCC2)[N+]1=O (centres undefined)	31.6µM	–	44.7µM	–	–	35.5µM
C=CCn1c(O)c(N=NC(=S)Nc2ccccc2F)c2ccccc21	11µM	?	?	·	10µM	–
COc1ccc(-c2c3c([nH]c(=S)c2C#N)CCC3)cc1	?	–	–	–	44.7µM	22.4µM
COC(=O)c1ccc(NC(=S)N2CCC(C(N)=O)CC2)cc1	?	–	–	–	–	32µM
Cc1ccc(NC(=O)Cn2c(O)c(N=NC(N)=S)c3ccccc32)cc1	–	–	–	·	–	–
SMILES	G9a inh	HP1b chromo inh	BAZ2B block	L3MBTL1 block	JMJD2A Tudor	Sfp PPTase inh
O=C(NCc1ccccc1)c1cccnc1	?	–	–	–	–	–
O=C(O)c1ccccc1-c1c2cc(Br)c(=O)c(Br)c-2oc2c(Br)c(O)c(Br)cc12	?	·	·	·	·	79.4µM
COc1cc(CNC2CCCCC2OC)cc(OC)c1 (centres undefined)	?	?	56µM	–	5.6µM	–
Cn1c(=O)c2c(-c3ccccc3)n3c(c2n(C)c1=O)C(c1ccc([N+](=O)[O-])cc1)Nc1ccccc1-3 (centres undefined)	–	–	–	·	–	·
CC(=O)NS(=O)(=O)c1ccc(NC(=O)CSc2ccc(C)cc2)cc1	?	–	–	–	–	79.4µM
Cc1ccc(NC(=O)c2oc3ccc(S(=O)(=O)N4CCC5(CC4)OCCO5)cc3c2C)c(C)c1	–	–	–	·	–	·
CCCc1sc(N)nc1-c1ccc(C)cc1	56µM	–	?	–	?	–
